The record followed here is PubChem BioAssay (NCI).

The structures appear in SMILES notation. About 83,000 compounds went through this panel and 20% of them were active in at least one assay; those are over-represented in the sample as a whole.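 The test compound was applied at a single concentration to cells in 96-well plates for 48 hours, and percent growth was recorded.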 Values without a mark were called inactive. Calls of active or inactive are those of the source. The calls were made as follows: active = growth percent below 10; inactive = the rest.

Common to all, as to assay: NCI-60 one-dose screen, 48 h (100 = growth as untreated, 0 = no growth, -100 = all killed)
What all share (settings): 10 µM unless noted

In experiment [1] the test system is SK-MEL-2 melanoma.
For experiment [2], the system named is SN12C renal.
For experiment [3], the system named is UO-31 renal.
The subject of experiment [4] is TK-10 renal.
Experiment [5] relates to ACHN renal.
Experiment [6] concerns CAKI-1 renal.
The subject of experiment [7] is A498 renal.
In experiment [8] the test system is CCRF-CEM leukemia.
Experiment [9] has as its system MOLT-4 leukemia.
Experiment [10] has as its system SR leukemia.
Experiment [11] has as its system RPMI-8226 leukemia.
Experiment [12] concerns OVCAR-8 ovarian.
Experiment [13] concerns OVCAR-5 ovarian.
Experiment [14] deals with OVCAR-4 ovarian.
Experiment [15] deals with SK-OV-3 ovarian.
Experiment [16] relates to IGROV1 ovarian.
In experiment [17] the test system is OVCAR-3 ovarian.
The subject of experiment [18] is HS 578T breast.
Experiment [19] relates to NCI/ADR-RES ovarian.
Experiment [20] deals with EKVX NSCLC.

Turning to `COc1ccc(/C(C)=N/NS(=O)(=O)c2ccc(C)cc2)cc1OC`, the growth in experiment [1] is 122%; in experiment [2] it was 109%; in experiment [3], 103%; in experiment [4], 104%; in experiment [5], 103%; in experiment [6], 90.4%. The growth in experiment [7] was 87.2%; in experiment [8], 102%; in experiment [9] it was 98.2%; in experiment [10] it was 137%; in [11] it was 95.3%; in experiment [12], 104%. The growth was 109% in experiment [13]; 107% in [14]; 86.8% in [15]; 114% in experiment [16]; 110% in experiment [17]; 97.2% in experiment [18]. For the same molecule, the growth in [19] is 101%.

As for `Cc1ccc(S(=O)(=O)Nc2sccc2-c2nc(-c3ccccc3)no2)cc1`, the growth in experiment [1] is 91.6%; in experiment [20], 94.2%; in experiment [3] it was 70.4%; in [4], 103%; in experiment [5], 89.9%; in experiment [6], 81.3%. Further, the growth in experiment [7] was 96.3%; in experiment [8], 92.1%; in experiment [9], 98%; in [11] it was 84.2%; in experiment [12], 89.4%; in experiment [13], 85.8%. Moreover, the growth in experiment [14] is 95.1%; in experiment [15] it was 89.1%; in experiment [16], 87.9%; in experiment [17] it was 92.2%; in experiment [18] it was 97%; in experiment [19], 99.2%.

Consider `COc1ccc(-c2nc3sc4c(c3c(=O)[nH]2)CCCC4)c2ccccc12`, for which the growth was 29.4% in experiment [1]; 36.2% in experiment [2]; 24.8% in experiment [3]; 38.3% in [4]; -32.5% (active) in [5]; 9.7% (active) in experiment [6]. The growth in experiment [7] is -24.4% (active); in [8], 12.5%; in [9], 14.2%; in experiment [10], 7.04% (active); in [11] it was 11.5%; in [12], 12.8%. Also, the growth in experiment [13] is -17.7% (active); in [14], -7.19% (active); in experiment [15] it was 33.7%; in [16] it was 37.5%; in experiment [17] it was -64.5% (active); in [18], -0.402% (active). Also, in experiment [19], the growth was 5.34% (active).

On to `C=C1C(=O)O[C@H]2[C@H]1CC/C(Cn1cc(CNCCc3c[nH]c4ccc(Cl)cc34)nn1)=C\CC[C@@]1(C)O[C@@H]21`, for which the growth is 52.3% in [1]; 84.1% in experiment [20]; 80.1% in experiment [3]; 0.209% (active) in experiment [4]; 54% in [5]; 48.2% in experiment [6]. Also, the growth is -29.6% (active) in experiment [8]; 0.755% (active) in experiment [9]; 9.44% (active) in [11]; 59.6% in [12]; 83.5% in experiment [13]; 41.7% in experiment [14]. The growth in experiment [15] is 72.6%; in experiment [16], 2.11% (active); in [17] it was 11.9%; in experiment [18], 83.4%; in [19], 102%.

Regarding `CC(C)c1ccc(C(=O)OC(=O)c2ccc(C(C)C)cc2)cc1`, the growth was 92.4% in experiment [1]; 99.7% in experiment [20]; 83.9% in experiment [3]; 98.2% in experiment [4]; 96% in experiment [5]; 67.7% in experiment [6]. The growth was 66.8% in [8]; 66.2% in experiment [9]; 60.2% in [10]; 82.9% in experiment [11]; 100% in experiment [12]; 89.2% in experiment [13]. In addition, the growth in experiment [14] is 105%; in experiment [15], 110%; in [16], 98.8%; in experiment [17], 106%; in experiment [18] it was 104%; in [19] it was 95.4%.

For `C[C@H]1[C@H]2C3=CC[C@@H]4[C@@]5(C)C/C(=C/c6ccncc6)C(=O)C(C)(C)[C@@H]5CC[C@@]4(C)[C@]3(C)CC[C@@]2(C(=O)N2CCN(C)CC2)CC[C@@H]1C`, the growth in experiment [1] was 96.3%; in experiment [20], 78.3%; in experiment [3], 62.4%; in experiment [4] it was 86.1%; in [5], 91%; in experiment [6], 75.1%. The growth is 93.9% in experiment [7]; 64.7% in [8]; 52.1% in experiment [9]; 50.2% in experiment [11]; 76.7% in [12]; 86.7% in experiment [13]. Moreover, the growth in experiment [14] was 73.6%; in [15] it was 82.9%; in experiment [16], 84%; in experiment [17], 76.3%; in experiment [18], 70%; in [19], 80.6%.

As to `COc1cc(NC(=O)c2cccc(-c3cc(=O)c4c(OC)c(OC)c(OC)cc4o3)c2)cc(OC)c1OC`, the growth in experiment [1] was 41.7%; in experiment [2] it was 45.9%; in experiment [3] it was 20.9%; in [4], 69.4%; in experiment [5], 56.7%; in experiment [6], 40.6%. For the same molecule, the growth in experiment [7] was 57.4%; in experiment [8], 31.3%; in [9], 10.4%; in experiment [10], 29.8%; in [11], 0.302% (active); in experiment [12], 30.9%. Further, the growth in [13] was 86%; in [14] it was 74.8%; in [16] it was 51.8%; in [17], 40.8%; in experiment [18], 9.2% (active); in experiment [19] it was 51.1%.

Turning to `CNC(=O)c1cc(Oc2ccc3nc(Nc4cc(Cl)cc(Cl)c4)ccc3c2)ccn1`, the growth is 53.1% in experiment [20]; 78.9% in experiment [2]; 58.9% in experiment [3]; 74.3% in experiment [4]; 62.6% in experiment [5]; 84.1% in experiment [6]. Also, the growth in experiment [7] is 35.2%; in [8], 81.1%; in experiment [9], 33.7%; in experiment [10], 6.56% (active); in experiment [11], 57.6%; in [12], 67.9%. The growth is 104% in experiment [13]; 57.2% in [14]; 86.2% in experiment [15]; 79.6% in experiment [16]; 57.8% in experiment [17]; 64.5% in [18]. Moreover, in [19], the growth was 35.6%.

`CN1CCN(c2ccc(Nc3ncc(Cl)c(NC[C@@H]4CCCO4)n3)cc2)CC1`: the growth in experiment [20] was 39%; in experiment [2], 28.2%; in experiment [3], -15.6% (active); in experiment [4], 23.6%; in [5], 1.78% (active); in experiment [6], 26.6%. The growth is -25% (active) in experiment [7]; 28% in [8]; 16.8% in experiment [9]; -0.801% (active) in experiment [10]; 29.5% in experiment [11]; 27.5% in experiment [12]. Also, the growth in experiment [13] is 18.1%; in experiment [14], 29.7%; in experiment [15], 28.6%; in [16] it was 23.4%; in [17], 42.8%; in experiment [18] it was 6.95% (active). In addition, the growth in experiment [19] was 31.3%.
